# Data published in PubChem BioAssay AID1159580 (chemical genetic matrix, 2015).
# In all, about 5,500 compounds went through this assay and about 2,000 (36%) were called active. Inconclusive results (about 18%) are left out. This is one part of the list. Unmarked numbers belong to inactive results. Rule as the data show it: active = normalized growth mostly below about 0.91 (no sharp cut-off); inconclusive = no clear call, values can overlap the other calls; inactive = mostly above about 0.92.
# Assay: chemical genetic growth profiling, strain panel (AID 1159580);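 also: tested at 20 µM; growth read once vehicle control cultures reached saturation at 30 °C; 1 = growth at the plate median or of vehicle wells; lower values mean less growth of the strain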
# Conditions: growth OD
smiles,measurement,setting,value
CCc1nc(N)nc(N)c1-c1ccc(Cl)cc1,normalized growth,"S. cerevisiae deletion strains, locus YJR075W, strain HOC1, stronger effect = lower value",0.978
same,normalized growth,"S. cerevisiae deletion strains, locus YKL009W, strain mrt4, stronger effect = lower value",1.01
same,normalized growth,"S. cerevisiae deletion strains, locus YKL068W, stronger effect = lower value",1
same,normalized growth,"S. cerevisiae deletion strains, locus YKL085W, strain MDH1 (second series), stronger effect = lower value",1
same,normalized growth,"S. cerevisiae deletion strains, locus YKL085W, strain MDH1, stronger effect = lower value",1
same,normalized growth,"S. cerevisiae deletion strains, locus YKL160W, strain elf1, stronger effect = lower value",0.948
same,normalized growth,"S. cerevisiae deletion strains, locus YKL190W, strain CNB1, stronger effect = lower value",1.01
same,normalized growth,"S. cerevisiae deletion strains, locus YKR001C, strain vps1, stronger effect = lower value",0.985
same,normalized growth,"S. cerevisiae deletion strains, locus YKR026C, strain gcn3, stronger effect = lower value",1.2 [resistant] (active)
same,normalized growth,"S. cerevisiae deletion strains, locus YKR091W, strain srl3, stronger effect = lower value",0.977
same,normalized growth,"S. cerevisiae deletion strains, locus YLL001W, strain dnm1, stronger effect = lower value",0.942
same,normalized growth,"S. cerevisiae deletion strains, locus YLL026W, stronger effect = lower value",0.992
same,normalized growth,"S. cerevisiae deletion strains, locus YLL041C, strain sdh2, stronger effect = lower value",0.972
same,normalized growth,"S. cerevisiae deletion strains, locus YLR027C, strain aat2, stronger effect = lower value",0.984
same,normalized growth,"S. cerevisiae deletion strains, locus YLR039C, strain RIC1, stronger effect = lower value",1.09
same,normalized growth,"S. cerevisiae deletion strains, locus YLR058C, strain SHM2, stronger effect = lower value",1.01
same,normalized growth,"S. cerevisiae deletion strains, locus YLR102C, strain apc9, stronger effect = lower value",1
same,normalized growth,"S. cerevisiae deletion strains, locus YLR113W, strain HOG1, stronger effect = lower value",1.04
same,normalized growth,"S. cerevisiae deletion strains, locus YLR221C, strain rsa3, stronger effect = lower value",1
same,normalized growth,"S. cerevisiae deletion strains, locus YLR258W, strain gsy2, stronger effect = lower value",0.98
same,normalized growth,"S. cerevisiae deletion strains, locus YLR262C, strain YPT6 (second series), stronger effect = lower value",0.958
same,normalized growth,"S. cerevisiae deletion strains, locus YLR262C, strain YPT6, stronger effect = lower value",1.15
same,normalized growth,"S. cerevisiae deletion strains, locus YLR268W, strain sec22, stronger effect = lower value",0.968
same,normalized growth,"S. cerevisiae deletion strains, locus YLR320W, strain mms22, stronger effect = lower value",0.99
same,normalized growth,"S. cerevisiae deletion strains, locus YLR330W, strain CHS5, stronger effect = lower value",1.01
same,normalized growth,"S. cerevisiae deletion strains, locus YLR342W, strain FKS1 (second series), stronger effect = lower value",0.952
same,normalized growth,"S. cerevisiae deletion strains, locus YLR342W, strain FKS1, stronger effect = lower value",0.989
same,normalized growth,"S. cerevisiae deletion strains, locus YLR357W, strain rsc2, stronger effect = lower value",0.96
same,normalized growth,"S. cerevisiae deletion strains, locus YLR370C, strain arc18, stronger effect = lower value",0.972
same,normalized growth,"S. cerevisiae deletion strains, locus YLR371W, strain rom2, stronger effect = lower value",1.01
same,normalized growth,"S. cerevisiae deletion strains, locus YLR384C, strain iki3, stronger effect = lower value",0.964
same,normalized growth,"S. cerevisiae deletion strains, locus YLR418C, strain cdc73, stronger effect = lower value",0.939
same,normalized growth,"S. cerevisiae deletion strains, locus YML016C, strain PPZ1, stronger effect = lower value",0.999
same,normalized growth,"S. cerevisiae deletion strains, locus YML032C, strain rad52, stronger effect = lower value",0.952
same,normalized growth,"S. cerevisiae deletion strains, locus YML120C, strain ndi1, stronger effect = lower value",0.963
same,normalized growth,"S. cerevisiae deletion strains, locus YML124C, strain tub3, stronger effect = lower value",1
same,normalized growth,"S. cerevisiae deletion strains, locus YMR058W, strain fet3, stronger effect = lower value",0.988
same,normalized growth,"S. cerevisiae deletion strains, locus YMR078C, strain ctf18, stronger effect = lower value",0.998
same,normalized growth,"S. cerevisiae deletion strains, locus YMR125W, strain sto1, stronger effect = lower value",0.932
same,normalized growth,"S. cerevisiae deletion strains, locus YMR129W, stronger effect = lower value",0.976
same,normalized growth,"S. cerevisiae deletion strains, locus YMR205C, strain PFK2, stronger effect = lower value",0.956
same,normalized growth,"S. cerevisiae deletion strains, locus YMR223W, strain ubp8, stronger effect = lower value",0.996
same,normalized growth,"S. cerevisiae deletion strains, locus YMR231W, strain pep5, stronger effect = lower value",0.974
same,normalized growth,"S. cerevisiae deletion strains, locus YMR263W, strain SAP30, stronger effect = lower value",1.01
same,normalized growth,"S. cerevisiae deletion strains, locus YMR307W, strain GAS1, stronger effect = lower value",0.916
same,normalized growth,"S. cerevisiae deletion strains, locus YNL067W, strain RPL9B, stronger effect = lower value",0.999
same,normalized growth,"S. cerevisiae deletion strains, locus YNL071W, strain lat1, stronger effect = lower value",0.976
same,normalized growth,"S. cerevisiae deletion strains, locus YNL128W, strain TEP1, stronger effect = lower value",1.02
same,normalized growth,"S. cerevisiae deletion strains, locus YNL153C, strain GIM3, stronger effect = lower value",1.01
same,normalized growth,"S. cerevisiae deletion strains, locus YNL183C, strain NPR1, stronger effect = lower value",0.998
same,normalized growth,"S. cerevisiae deletion strains, locus YNL209W, strain ssb2, stronger effect = lower value",0.979
same,normalized growth,"S. cerevisiae deletion strains, locus YNL233W, strain BNI4, stronger effect = lower value",0.991
same,normalized growth,"S. cerevisiae deletion strains, locus YNL248C, strain rpa49, stronger effect = lower value",0.966
same,normalized growth,"S. cerevisiae deletion strains, locus YNL250W, strain rad50, stronger effect = lower value",1
same,normalized growth,"S. cerevisiae deletion strains, locus YNL271C, strain bni1, stronger effect = lower value",0.998
same,normalized growth,"S. cerevisiae deletion strains, locus YNL298W, strain CLA4, stronger effect = lower value",1
same,normalized growth,"S. cerevisiae deletion strains, locus YNL307C, strain MCK1, stronger effect = lower value",0.972
same,normalized growth,"S. cerevisiae deletion strains, locus YNL322C, strain KRE1 (second series), stronger effect = lower value",0.975
same,normalized growth,"S. cerevisiae deletion strains, locus YNL322C, strain KRE1, stronger effect = lower value",0.967
same,normalized growth,"S. cerevisiae deletion strains, locus YNR049C, strain mso1, stronger effect = lower value",0.968
same,normalized growth,"S. cerevisiae deletion strains, locus YNR052C, strain pop2, stronger effect = lower value",0.931
same,normalized growth,"S. cerevisiae deletion strains, locus YOL006C, strain TOP1, stronger effect = lower value",1.03
same,normalized growth,"S. cerevisiae deletion strains, locus YOL012C, strain htz1",0.833
same,normalized growth,"S. cerevisiae deletion strains, locus YOL147C, strain pex11, stronger effect = lower value",0.995
same,normalized growth,"S. cerevisiae deletion strains, locus YOR001W, strain rrp6, stronger effect = lower value",0.938
same,normalized growth,"S. cerevisiae deletion strains, locus YOR061W, strain CKA2, stronger effect = lower value",1.01
same,normalized growth,"S. cerevisiae deletion strains, locus YOR069W, strain VPS5, stronger effect = lower value",1
same,normalized growth,"S. cerevisiae deletion strains, locus YOR070C, strain gyp1, stronger effect = lower value",0.998
same,normalized growth,"S. cerevisiae deletion strains, locus YOR080W, strain dia2, stronger effect = lower value",0.951
same,normalized growth,"S. cerevisiae deletion strains, locus YOR083W, strain WHI5, stronger effect = lower value",0.936
same,normalized growth,"S. cerevisiae deletion strains, locus YOR106W, strain vam3, stronger effect = lower value",0.946
same,normalized growth,"S. cerevisiae deletion strains, locus YOR136W, strain idh2, stronger effect = lower value",1.01
same,normalized growth,"S. cerevisiae deletion strains, locus YOR144C, strain elg1, stronger effect = lower value",1.01
same,normalized growth,"S. cerevisiae deletion strains, locus YOR184W, strain ser1, stronger effect = lower value",0.979
same,normalized growth,"S. cerevisiae deletion strains, locus YOR231W, strain MKK1, stronger effect = lower value",1.02
same,normalized growth,"S. cerevisiae deletion strains, locus YOR265W, strain rbl2, stronger effect = lower value",0.976
same,normalized growth,"S. cerevisiae deletion strains, locus YOR270C, strain vph1, stronger effect = lower value",0.932
same,normalized growth,"S. cerevisiae deletion strains, locus YOR290C, strain snf2, stronger effect = lower value",0.896
same,normalized growth,"S. cerevisiae deletion strains, locus YOR316C, strain cot1, stronger effect = lower value",1
same,normalized growth,"S. cerevisiae deletion strains, locus YPL051W, strain arl3, stronger effect = lower value",0.981
same,normalized growth,"S. cerevisiae deletion strains, locus YPL055C, strain LGE1, stronger effect = lower value",1
same,normalized growth,"S. cerevisiae deletion strains, locus YPL078C, strain atp4, stronger effect = lower value",0.959
same,normalized growth,"S. cerevisiae deletion strains, locus YPL106C, strain sse1, stronger effect = lower value",0.956
same,normalized growth,"S. cerevisiae deletion strains, locus YPL240C, strain hsp82, stronger effect = lower value",0.98
same,normalized growth,"S. cerevisiae deletion strains, locus YPL241C, strain CIN2, stronger effect = lower value",1.01
same,normalized growth,"S. cerevisiae deletion strains, locus YPL256C, strain CLN2, stronger effect = lower value",1.09
same,normalized growth,"S. cerevisiae deletion strains, locus YPR119W, strain clb2, stronger effect = lower value",1
same,normalized growth,"S. cerevisiae deletion strains, locus YPR141C, strain kar3, stronger effect = lower value",1
same,normalized growth,"S. cerevisiae deletion strains, locus YPR163C, strain tif3, stronger effect = lower value",0.996
same,normalized growth,"S. cerevisiae deletion strains, locus YPR167C, strain met16, stronger effect = lower value",1.01
same,normalized growth,"S. cerevisiae deletion strains, strain wtn01, stronger effect = lower value",0.975
same,normalized growth,"S. cerevisiae strains, strain wild type, stronger effect = lower value",1
